Most compounds without a hit are left out; they make up all but 5% or so of the library.
SENP8 block-1 = SENP8 protease inhibitors, primary screen, biochemical, luminescence. AID 2540, 2010. Sentrin-specific protease 8 (Homo sapiens), Q96LD8. inhibition, % at 10 µM. purified SENP8, Z-RLRGG-aminoluciferin cleavage. actives 1.2% (n = 330,000); in the data active means inhibition above about 50%
SENP8 block-2 = human SENP8 protease inhibitors, primary screen, biochemical, fluorescence, Nedd8 protein substrate, uHTS. recombinant SENP8. Sentrin-specific protease 8 (Homo sapiens), Q96LD8. inhibition, % at 20 µM. actives 0.64% (n = 360,000). AID 602440, 2012; in the data active means inhibition mostly above about 40%, no sharp cut-off; inactive means mostly below about 27%
AHR activator = AHR activators, primary screen, cell-based, luminescence, luciferase reporter, human; actives 2.5% (n = 320,000); AHR-responsive luciferase reporter cells; AID 2796, 2010; Aryl hydrocarbon receptor (Homo sapiens), P35869; activation, % at 5 µM; in the data active means activation above about 47%;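 further: 0% = vehicle wells and 100% = reference agonist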
Target sequence (P35869 whole entry, looked up): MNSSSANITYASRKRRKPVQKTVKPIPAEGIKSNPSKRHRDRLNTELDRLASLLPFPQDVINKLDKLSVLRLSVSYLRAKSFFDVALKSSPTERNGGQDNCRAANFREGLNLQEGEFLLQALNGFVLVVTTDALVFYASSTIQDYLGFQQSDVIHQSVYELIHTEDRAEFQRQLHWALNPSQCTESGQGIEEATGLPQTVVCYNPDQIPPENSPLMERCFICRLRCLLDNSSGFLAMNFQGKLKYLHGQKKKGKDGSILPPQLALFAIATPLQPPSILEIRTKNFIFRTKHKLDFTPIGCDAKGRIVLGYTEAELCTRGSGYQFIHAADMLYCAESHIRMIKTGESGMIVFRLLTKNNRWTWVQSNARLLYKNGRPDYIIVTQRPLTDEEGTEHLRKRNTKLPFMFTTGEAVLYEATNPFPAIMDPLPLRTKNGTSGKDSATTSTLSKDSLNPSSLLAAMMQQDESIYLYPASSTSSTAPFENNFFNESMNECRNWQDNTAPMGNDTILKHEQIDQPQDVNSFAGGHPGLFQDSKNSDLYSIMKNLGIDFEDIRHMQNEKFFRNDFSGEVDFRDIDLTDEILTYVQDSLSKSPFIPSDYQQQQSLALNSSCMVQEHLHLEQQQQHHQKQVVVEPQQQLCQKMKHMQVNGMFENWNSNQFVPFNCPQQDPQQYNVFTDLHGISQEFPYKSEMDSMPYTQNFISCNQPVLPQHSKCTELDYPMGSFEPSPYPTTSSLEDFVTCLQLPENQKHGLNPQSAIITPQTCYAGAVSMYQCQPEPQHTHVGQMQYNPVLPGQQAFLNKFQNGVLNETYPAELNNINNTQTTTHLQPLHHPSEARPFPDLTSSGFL
EBI2 antag = EBI2 receptor antagonists, beta-arrestin recruitment, primary screen, cell-based, luminescence, 7a,25-OHC stimulation, uHTS; G-protein coupled receptor 183 (Homo sapiens), P32249; 7a,25-OHC stimulated; inhibition, % at 5 µM; actives 0.81% (n = 360,000); AID 651636, 2012; in the data active means inhibition above about 38%;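 further: enzyme fragment complementation signal reports receptor beta-arrestin coupling in cells; 0% = agonist plus DMSO wells and 100% = wells without agonist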
SENP7 block = SENP7 protease inhibitors, primary screen, biochemical, luminescence, uHTS. Sentrin-specific protease 7 (Homo sapiens), Q9BQF6. recombinant SENP7, Z-RLRGG-aminoluciferin luminescence, 40 min. inhibition, % at 5 µM. actives 1.5% (n = 330,000);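 active means inhibition above about 50% at the single test dose, limit read from the data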;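 further: plate controls were DMSO with enzyme for no effect and no enzyme buffer wells for full effect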
SENP6 inh = SENP6 protease inhibitors, primary screen, biochemical, luminescence, uHTS; Sentrin-specific protease 6 (Homo sapiens), Q9GZR1; Recombinant SENP6 catalytic domain, aminoluciferin luminescence; inhibition, % at 10 µM; actives 1.8% (n = 330,000);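 active means inhibition above about 50% at the single tested dose, limit read from the data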;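 further: plate controls were DMSO wells with enzyme for no effect and DMSO wells lacking enzyme for full effect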
SENP8 conf = SENP8 protease inhibitors, retest, confirmation, biochemical, luminescence, single concentration. shares compounds with SENP7 block. Recombinant SENP8, Z-RLRGG-aminoluciferin luminescence, 60 min. inhibition, % at 12.5 µM. actives 40% (n = 6,200);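 active means mean inhibition across replicates above about 50%, limit read from the data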
SENP6 confirm = SENP6 protease inhibitors, confirmation, biochemical, luminescence, single concentration; inhibition, % at 12.5 µM; AID 488915, 2010; shares compounds with SENP7 block; actives 58% (n = 6,200); recombinant SENP6, Z-RLRGG-aminoluciferin luminescence
SENP7 conf = SENP7 protease inhibitors, retest, confirmation, biochemical, luminescence, single concentration | shares compounds with SENP7 block | inhibition, % at 12.5 µM | AID 488917, 2010 | actives 69% (n = 6,200) | recombinant SENP7, Z-RLRGG-aminoluciferin luminescence, 40 min
Casp3 select = caspase-3 protease inhibitors, confirmation, selectivity assay for SENP inhibitor project, biochemical, single concentration | shares compounds with SENP7 block | purified caspase-3, Z-DEVD-aminoluciferin luminescence, 60 min | inhibition, % at 12.5 µM | actives 60% (n = 6,200) | AID 488918, 2010;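 active means mean inhibition above about 50%, limit read from the data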;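 further: plate controls were enzyme with DMSO for no effect and wells without caspase-3 for full effect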
SENP luc ctr = interferes with luciferase luminescence in SENP counter-screen; actives 39% (n = 6,200); shares compounds with SENP7 block; Pre-incubated SENP8/Z-RLRGG-aminoluciferin, luciferase luminescence interference; inhibition, % at 12.5 µM;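 active means mean inhibition above about 50% when retested at one dose, limit read from the data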;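 further: plate controls were DMSO wells with completed reaction for no effect and substrate without enzyme for full effect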
An asterisk follows results filed as active; x = no result shown.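 How the source made its calls, unless noted: active means mean inhibition above about 50% in the one-dose retest (limit read from the data); inactive means the rest.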

SMILES	SENP8 block-1	SENP8 block-2	AHR activator	EBI2 antag	SENP7 block	SENP6 inh	SENP8 conf	SENP6 confirm	SENP7 conf	Casp3 select	SENP luc ctr
CCc1ccc(/C=N\NC(=O)c2ccc(Br)o2)s1	15.4	-26.5	31.7	10.8	31.4	54.9*	40.7	37.3	76.0*	67.2*	53.7*
O=C(Nc1ccc2c(c1)OCO2)C(c1ccccc1)N1CCC2(CC1)OCCO2 (configuration not stated)	4.4	24.2	11.4	0.9	-0.8	6.4	x	x	x	x	x
Cc1occc1C(=O)N/N=C/c1cccc2ccccc12	88.7*	13.6	44.1	10.6	92.1*	89.8*	56.0*	87.8*	99.7*	89.4*	14.1
O=C(Nc1ccc(SC(F)F)cc1)c1ccccc1F	19.7	15.7	2.8	1.7	16.8	50.0*	37.4	35.1	73.0*	41.4	62.9*
CCCCC(=O)Nc1nc2c(OC)cc([N+](=O)[O-])cc2s1	-7.6	13.6	9.8	-5.3	4.3	6.5	x	x	x	x	x
O=C(NCCNC(=O)c1ccccc1)c1ccccc1	1.5	15.1	4.2	0.0	0.5	-9.3	x	x	x	x	x
Cc1ccc(S(C)(=O)=N/C=C2\C(=O)c3sccc3N(C)S2(=O)=O)cc1 (configuration not stated)	-8.2	-98.5	1.2	-8.8	-2.9	-21.5	x	x	x	x	x
CCCS(=O)(=O)NC(=O)C1(C)CCN(C(=O)c2ccccc2F)C1 (configuration not stated)	x	15.1	x	-9.2	x	x	x	x	x	x	x
Cc1oncc1C(=O)Nc1ccc2ccccc2c1	67.3*	-7.6	x	-4.4	80.9*	87.7*	24.9	65.2*	95.7*	75.4*	77.2*
CCCCn1c(N)c(N(CC(C)C)C(=O)CCNC(=O)c2ccc([N+](=O)[O-])cc2)c(=O)[nH]c1=O	-4.3	3.8	x	1.5	-8.7	-8.4	x	x	x	x	x
CCOC(=O)c1sc(=S)n(-c2ccc(OC)cc2)c1C	10.1	8.8	3.1	-11.1	2.1	-9.7	x	x	x	x	x
CCN(CC)c1ccc(/C=c2/sc3nnc(-c4ccccc4C)n3c2=O)cc1	-1.7	36.1	-3.6	38.2	9.2	-1.4	x	x	x	x	x
CCN(CC)c1ccc(/C=N/NC(=O)OC)c(O)c1	-5.1	11.4	27.5	12.0	0.3	-10.5	x	x	x	x	x
Cc1occc1C(=O)N/N=C/c1cccs1	62.2*	5.7	4.3	0.8	83.0*	66.8*	72.4*	72.1*	91.0*	91.4*	74.0*
O=C(c1cccc([N+](=O)[O-])c1)c1cc2ccccc2o1	-1.1	15.6	-4.0	5.5	5.0	20.8	x	x	x	x	x
CCCCC#Cc1ccc2c(c1)COc1c3ccccc3nn1-2	79.2*	-1.8	6.2	12.3	81.0*	84.7*	22.1	34.0	33.4	67.4*	10.5
CCc1ccc(S(=O)(=O)Nc2cc(SCC(=O)O)c(O)c3ccccc23)cc1	28.1	32.9	52.9*	0.3	30.3	72.7*	14.9	36.6	12.2	-0.2	8.0

Compound activity (PubChem)
